Among all 190,000 compounds or so, about 930 (0.49%) were called active. This is one part of the list. Entries with a potency or affinity are not part of this list. Unmarked numbers belong to inactive results.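 Rule for the calls: active = z-score of insulin promoter reporter brightness in nuclei below -3 at 5 µM, with at least 500 cells counted; inconclusive = wells with under 500 cells, flagged as toxic or sparse; inactive = the rest.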

The nature of the test: insulin promoter down-regulators in MIN6 cells, imaging, high-content screening, mouse beta cells (AID 1628). Conditions: MIN6 insulin promoter GFP reporter, at 5 µM, active compounds read low.
For the compound `C/C=C/c1ccc(OCCCN2C(=O)NC(C)(C)C2=O)c(OC)c1`, the z-score was -0.86.
To `O=c1c(-c2ccccc2)coc2cc(O)ccc12` belongs 0.33; to `Cc1ccc(NC(=O)/C=C/c2ccc([N+](=O)[O-])s2)cc1`, 16.6.
On to `Cc1nnc(NC(=O)c2sc3nc(-c4cccs4)cc(C(F)(F)F)c3c2N)s1`, for which the z-score is 15.1.
Take `Cc1ccn2c(=O)cc(C)nc2c1`: the z-score was 2.27.
The same measure for `O=Nc1c(O)n(Cc2ccc(Cl)cc2)c2ccccc12`: 3.05; for `CCCCc1nnc(NC(=O)CSc2nc(O)c(Cc3ccccc3)c(=O)[nH]2)s1`: 2.27; for `CCc1ccc(C(O)(c2ccccc2OC)C(CN2CCOCC2)c2ccccc2)cc1` (centres undefined): -3.08 (active).
To `CC(=O)c1cc(NC(=O)c2ccc(Cl)cc2)c(=O)oc1/C=C/N(C)C` belongs 3.13; to `Cc1ccc(/C=[N+](\[O-])c2ccc(N(C)C)cc2)c2nsnc12`, 4.9; to `C[n+]1cc(C(=O)N2CCCCC2)ccc1/C=C/c1c[nH]c2ccccc12`, 3.95.
Take `Cc1cc(C)nc(NC2=NCC(=O)N2c2ccc(Cl)cc2)n1`: the z-score is -3.4 (active).
To `COc1ccc(C2C=C(c3cccs3)Nc3nc(CCCO)nn32)cc1` (centres undefined) belongs 5.85.
In the case of `CCS(=O)(=O)c1ccc2oc(SCC(=O)NC3CCCC(C)C3C)nc2c1` (centres undefined), the z-score was 4.28.
As for `COC(=O)[C@H]1[C@H](C(=O)OC)[C@@H](C(=O)OC)N(c2ccc(OC)cc2)[C@@H]1C(=O)OC`, the z-score was -4.45 (active).
In the case of `NS(=O)(=O)c1ccc(NC(=S)NCc2ccccc2)cc1`, the z-score is -4.47 (active).
To `C(=C/c1nccc2c1[nH]c1ccccc12)/c1ccc2c(c1)OCO2` belongs 10.6.
Take `c1cncc(-c2nn[nH]n2)c1`: the z-score was -1.32.
The same measure for `COc1cccc(C(=O)Nc2ccccc2C(=O)N2CCCC2)c1`: 3.3; for `CN(C)c1ccc(/C=C/C(O)=C2/C(=O)N(C)C3(C)CC2c2ccccc2O3)cc1` (centres undefined): 3.04.
To `Cc1ccc(-n2nnnc2SC(C)C(=O)NCC(=O)Nc2ccc(F)c(F)c2F)c(C)c1` (centres undefined) belongs -4.63 (active).
Consider `O=S(=O)(c1cccs1)N1CCCc2ccccc21`, for which the z-score was -3.97 (active).
For the compound `CC(C)(C)C(=O)/C=c1\s/c(=C\c2ccc(-c3ccc([N+](=O)[O-])cc3)o2)c(=O)n1CC(=O)NC(N)=O`, the z-score is 17.1.
The same measure for `CC(=O)Oc1ccc(OC(C)=O)c(SCCCCCCl)c1`: -3.45 (active); for `CCCCCOC(=O)C1=C(C)Nc2nnnn2C1c1ccc(OC)c(OC)c1OC` (centres undefined): 3.26.
As to `COC(CNC(=O)CSCc1nc(-c2ccc(SC)cc2)oc1C)OC`, the z-score is 2.32.
To `C/C(=N\NC(=O)c1cc(-c2ccccn2)nc2ccccc12)c1cccc([N+](=O)[O-])c1` belongs 4.2.
The same measure for `Nc1c(C(=O)N/N=C/c2cccnc2)oc2nc(-c3ccco3)cc(-c3ccco3)c12`: 5.39; for `CN1C(=S)N(c2cccnc2)C(=O)/C1=C\c1ccc(N(C)C)cc1`: 5.58; for `O=C(N/N=C/c1cc(Br)ccc1O)Nc1ccccc1`: -4.87 (active).
To `COc1cc2c(cc1OC)C1=CC(=O)C(=O)N1C(C)(C)C2` belongs 6.34.
For `O=C(COc1ccc(S(=O)(=O)NCc2ccccc2)cc1Cl)N1CCOCC1`, the z-score was -4.71 (active).
The same measure for `Nc1c(C(=O)N/N=C/c2ccccc2Cl)oc2nc(-c3ccccc3)cc(-c3ccco3)c12`: 6.17; for `CCCN1C(=O)/C(=C/c2c(N3CCNC(=O)C3CC(=O)OC)nc3c(C)cccn3c2=O)SC1=S` (centres undefined): 6.46.
To `COc1cc(C(Nc2ccc3c(c2)OCO3)C(=O)NC2CCCCC2)cc(OC)c1OC` (centres undefined) belongs -3.78 (active); to `Cn1c(=O)n(C)c2cc(NC(=O)COc3ccc(Cl)cc3)ccc21`, 3.02.
The same measure for `CC(=O)Nc1ccc(Nc2c3ccccc3nc3ccccc23)cc1`: -3.01 (active).
As for `Cc1ccn2c(Nc3ccccc3C)c(-c3ccccn3)nc2c1`, the z-score was -3.6 (active).
The same measure for `Cc1sc2nc(-c3cccs3)nc(N3CCCN(C)CC3)c2c1C`: -3.73 (active); for `CCCCCn1nc(-c2ccccc2)c2nc3ccccc3nc21`: 4.99.
In the case of `O=S1(=O)N=C(N(CCO)/N=C/c2ccncc2)c2ccccc21`, the z-score is 2.42.
To `O=C(CN1CCCCCCC1)N/N=C/c1ccc(F)cc1F` belongs -7.88 (active).
To `CCc1ccc(NC(=O)c2cc(C(C)C)on2)cc1` belongs 3.36; to `O=[N+]([O-])c1ccc(-c2ccc(/C=N/Nc3nc(N4CCCCC4)nc(N4CCCCC4)n3)o2)cc1`, 5.14.
To `O=C(NCCCn1ccnc1)/C(=C/c1ccco1)NC(=O)c1cccs1` belongs 3.41; to `CC(=O)Nc1ccc(N2C(=O)C3C4CC(=O)C(c5ccccc54)C3C2=O)cc1` (centres undefined), -5.05 (active); to `Cc1ccc(Nc2nc(Cl)c(C=O)s2)cc1Cl`, 6.83.
`CS(=O)(=O)Nc1ccc(C(=O)Nc2ccccc2C(=O)N2CCCC2)cc1`: the z-score is -4.1 (active).
To `CCN(CC)c1ccc(/C=C(/C#N)c2nc3ccc(C)cc3[nH]2)c(OC(C)C)c1` belongs 10.8; to `CCOc1ccc(-c2c(C#N)c(N)nc3sc(C(=O)c4ccccc4)c(N)c23)cc1`, 9.11.
To `CCN(CC)c1ccc2cc(S(=O)(=O)c3ccc(Cl)cc3)c(=O)oc2c1` belongs 6.96; to `C=CCN1C(=O)c2cccc3c(N4CCCCC4)ccc(c23)C1=O`, 5.61.
To `COc1ccc(S(=O)(=O)N2CCN(c3ncnc4c(-c5ccccc5)nsc34)CC2)cc1` belongs -3.2 (active); to `O=C(O)CCCCCN1C(=O)/C(=C\c2ccc(-c3ccc(Cl)cc3)o2)SC1=S`, 4.23; to `CC(CNC(=O)c1cncc(O)c1)NC(=O)c1cncc(O)c1` (centres undefined), 3.21.
On to `CCOC(=O)c1c(NC(=O)CSc2nnnn2C)sc(C)c1-c1ccc(C)cc1`, for which the z-score was -3.09 (active).
The same measure for `COc1ccc(CN2C(=O)/C(=C/c3ccc(-c4ccc(Cl)c(C(=O)O)c4)o3)SC2=S)cc1`: 5.56; for `CCCOc1ccc(-c2nn(-c3ccccc3)cc2/C=C2\SC(=S)N(C3CCS(=O)(=O)C3)C2=O)cc1` (centres undefined): 4.83.
As to `O=C(CCSc1ccc(Cl)cc1)NN=C1CCCCCC1`, the z-score was 3.37.

The values are drawn from PubChem BioAssay AID1628 (Sanford-Burnham Center for Chemical Genomics, 2009).
